Rows were chosen to be rich in hits. Some 1.6% of all compounds tested hit in one or more screens of this group.
MOR-DOR ag: agonists of human mu-delta opioid receptor heterodimerization | P35372+P41143 | cells, OPRM1-OPRD1 heterodimerization, luminescence | activation, % at 9.3 µM | 340,000 tested, 0.3% active | AID 504326; in the data active means activation above about 18%;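 further: 0% = vehicle-treated cells and 100% = reference agonist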
Target sequence (P35372 whole entry, looked up): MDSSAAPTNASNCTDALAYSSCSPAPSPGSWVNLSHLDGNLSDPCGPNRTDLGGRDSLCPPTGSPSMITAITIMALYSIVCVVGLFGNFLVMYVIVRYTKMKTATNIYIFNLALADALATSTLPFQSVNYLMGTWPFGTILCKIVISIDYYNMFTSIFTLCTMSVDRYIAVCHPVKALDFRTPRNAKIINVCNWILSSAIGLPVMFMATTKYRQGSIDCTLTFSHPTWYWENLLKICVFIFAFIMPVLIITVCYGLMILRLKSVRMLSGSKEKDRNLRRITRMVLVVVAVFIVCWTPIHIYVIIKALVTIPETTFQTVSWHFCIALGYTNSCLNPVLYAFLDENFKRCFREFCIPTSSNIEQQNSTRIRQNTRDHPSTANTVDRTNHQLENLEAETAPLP
Target sequence (P41143 whole entry, looked up): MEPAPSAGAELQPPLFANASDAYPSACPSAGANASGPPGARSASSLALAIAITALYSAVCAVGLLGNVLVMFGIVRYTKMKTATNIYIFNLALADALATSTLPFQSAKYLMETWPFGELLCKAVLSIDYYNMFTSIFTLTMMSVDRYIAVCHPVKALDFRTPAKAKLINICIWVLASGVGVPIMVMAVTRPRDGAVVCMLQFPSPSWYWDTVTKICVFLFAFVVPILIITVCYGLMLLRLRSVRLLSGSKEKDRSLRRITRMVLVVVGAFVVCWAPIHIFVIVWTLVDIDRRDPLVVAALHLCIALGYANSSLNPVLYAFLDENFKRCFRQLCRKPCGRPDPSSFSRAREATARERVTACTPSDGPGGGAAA
NALP1 yeast inh: NALP1 inhibition | S. cerevisiae NALP1/ASC/caspase-1 growth, X-gal OD620, 72 h | inhibition, % at 10 µM | 280,000 tested, 0.61% active; in the data active means inhibition mostly above about 24%, no sharp cut-off; inactive means mostly below about 32%
MOR-DOR inv ag-1: mu-delta opioid heterodimer inverse agonism; 340,000 tested, 0.21% active; AID 504357; cell-based MOR-DOR heterodimer luminescence; inhibition, % at 9.3 µM; in the data active means inhibition above about 22%, passing the limit was not always enough;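 further: 0% = cells with DMSO and 100% = wells without cells with DMSO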
HTR5A ag ctr: HTR5A agonism, opioid heterodimer counter-screen. HTR5A agonist assay, luminescence, cell-based. activation, % at 9.3 µM. P47898. 340,000 tested, 0.61% active. AID 504692; in the data active means activation mostly above about 9.5%, no sharp cut-off; inactive means mostly below about 7.6%;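 further: 0% = cells with vehicle only and 100% = reference agonist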
PolyA inh: yeast polyadenylation inhibition; 300,000 tested, 0.02% active; activity score, % at 12 µM; AID 1875; S. cerevisiae SKY197-pL101 polyadenylation reporter, beta-gal luminescence; efflux-impaired pdr1/pdr3 knockout yeast; score 100 = 6 SD above DMSO;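 active means lowest replicate activity score at least 50, where 100 means six control SD above control mean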;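 further: yeast exposed to compound for 9 h at 30 °C; higher score means more reporter readthrough which indicates perturbed polyadenylation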
HTR5A inv ag: inverse agonist of human HTR5A in OPRM1-OPRD1 counter-screen. P47898. HTR5A cell line, luminescence, inverse agonism. inhibition, % at 9.3 µM. 340,000 tested, 0.083% active; in the data active means inhibition mostly above about 23%, no sharp cut-off; inactive means mostly below about 18%;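 further: 0% = cells with DMSO and 100% = no-cell wells with DMSO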
MOR-DOR inv conf: OPRM1-OPRD1 heterodimer inverse agonism, confirmation; shares compounds with MOR-DOR inv ag-1; inhibition, % at 9.3 µM; AID 504900; 580 tested, 20% active; cells expressing OPRM1/OPRD1 heterodimer, luminescence; in the data active means inhibition above about 32%;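 further: 0% = cells with DMSO and 100% = wells lacking cells with DMSO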
HTR5A inv count: inverse agonist of human HTR5A in OPRM1-OPRD1 counter-screen; shares compounds with MOR-DOR inv ag-1; HTR5A-expressing cells, luminescence, inverse agonism; inhibition, % at 9.3 µM; 580 tested, under 10 active; AID 504914;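 further: 0% = cells with DMSO and 100% = no-cell wells with DMSO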
MOR-DOR inv ag-2: inverse agonist of OPRM1-OPRD1 heterodimerization in HTR5A counter-screen; shares compounds with HTR5A inv ag; U2OS counter-screen cells, complementation luminescence; inhibition, % at 9.3 µM; 190 tested, under 10 active;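 further: 0% = cells with DMSO and 100% = wells without cells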
HTR5A inv conf: HTR5A (human) inverse agonism, confirmation; HTR5A-expressing cells, luminescence; inhibition, % at 9.3 µM; 190 tested, under 10 active; shares compounds with HTR5A inv ag;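 further: 0% = cells with DMSO and 100% = no cells with DMSO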
The depositor's hits bear a star; i = inactive; . = no result given. Unless noted, how the calls were made is not given here.

SMILES	MOR-DOR ag	NALP1 yeast inh	MOR-DOR inv ag-1	HTR5A ag ctr	PolyA inh	HTR5A inv ag	MOR-DOR inv ag-2	HTR5A inv conf	others
COc1ccc(OC)c(S(=O)(=O)Nc2ccccc2C(=O)N2CCCCC2)c1	0	.	0	-1	.	45*	-4	-5
CN1C(=O)C(O)(C2COC(C)(C)CC2=O)c2ccccc21 (stereo unspecified)	-8	8	32*	-2	20	5	.	.	MOR-DOR inv conf=10;HTR5A inv count=-1
COCCN(C(=O)COC(=O)c1cc(C)oc1C)c1c(N)n(Cc2ccccc2)c(=O)[nH]c1=O	-1	.	3	-26	-15	65*	-8	-16
CC1CC(C)C(=NNC(N)=O)C(C(O)CC2CCC(=O)NC2=O)C1 (stereo unspecified)	-2	.	11	-3	.	12	.	.
C=CCn1c(=O)c2c(nc3n2CC(C)CN3c2cccc(OC)c2)n(C)c1=O (stereo unspecified)	-6	5	36*	-10	-6	29	.	.	MOR-DOR inv conf=6;HTR5A inv count=29
CCOC(=O)C1Oc2ccccc2C(C(=O)OC)=C1C(=O)OC (stereo unspecified)	-8	.	40*	2	.	-8	.	.	MOR-DOR inv conf=i;HTR5A inv count=-4
O=C(COC(=O)Cc1ccc(F)cc1)NCc1ccco1	0	-6	2	1	-4	34*	-37	-15
Cc1ccc(C(O)C(=O)c2ccco2)cc1 (stereo unspecified)	-3	.	15	-3	-14	13	.	.
C/C(=N\Nc1cc(-c2ccccc2)nc(-c2ccccc2)n1)c1ccc(O)c(C)c1	-2	14	12	-13	13	49*	-204	-16
CC[C@@H]1CC=C[C@H]2[C@H]1C(=O)N(Cc1ccccc1)[C@H]2c1ccc2ccccc2c1	.	6	.	.	7	.	.	.
CC(C)C(=O)NCCc1nc(-c2ccccc2Cl)no1	0	.	3	2	-1	38*	-19	0
O=C(CCCCCN1C(=O)c2cccc3cccc(c23)C1=O)NCCCO	-2	19	12	-9	-7	32*	-22	-10
O=C(NNC(=O)c1cccc2ccccc12)c1ccccc1O	-2	4	13	5	-13	-32	.	.
COc1ccccc1NS(=O)(=O)c1ccc(C)c(C(=O)NC2CCN(Cc3ccccc3)CC2)c1	6	.	-30	0	.	1	.	.
COc1ccc2c(CC(=O)Nc3ccccc3OC)coc2c1	-3	-13	17	-1	-7	3	.	.
N#C/C(=C\c1ccncc1)c1nc2ccccc2c(=O)[nH]1	-6	14	33*	-2	13	7	.	.	MOR-DOR inv conf=-14;HTR5A inv count=17
CSc1ccc(NC(=O)NCc2ccccc2)cc1	-2	12	10	-1	24	31*	-22	7
Cc1ccc(S(=O)(=O)/N=C2\C=C(Nc3ccc(O)cc3)C(=O)c3ccccc32)cc1	16	.	-64	0	.	-7	.	.
CSc1cc(SC)ncn1	-1	.	5	0	.	-2	.	.
COc1ccc(C(=O)/C=C/NCc2ccc(F)cc2)cc1OC	-2	6	13	1	0	-6	.	.
COc1ccccc1NCc1nnc(-c2ccccc2)o1	-2	16	11	-2	11	8	.	.
N#CCCN(/N=C/c1cccnc1)C1=NS(=O)(=O)c2ccccc21	-2	4	11	0	-11	34*	-302	5
